Data: PubChem BioAssay AID1347165 (National Center for Advancing Translational Sciences (NCATS), 2019)
Hit rate of the full screen: of about 220,000 compounds, about 5,700 (2.6%) were called active. Inconclusive results (about 18%) are left out. This excerpt belongs to a sample that is enriched for actives. Unmarked numbers belong to inactive results. The call rests on the fitted dose curve; in most records, active means well fitted inhibition curve with a large enough effect; inconclusive means small, poorly fitted or top-dose-only effect; inactive means no such curve, though single readings can be large or run the other way.

Each compound was assayed against Lysine-specific demethylase 5B (Homo sapiens) (UniProt Q9UGL1) (assay: Primary screen for KDM5B Histone Demethylases FDH-coupled qHTS). Details: FDH-coupled NADH fluorescence (FDH is formaldehyde dehydrogenase); series mostly up to 57.7 µM; activity change, negative = inhibition: at the top concentration.
Source text: Assay Submitter (PI): Qin Yan, Ph.D. (Yale University) and Xiaodong Cheng, Ph.D. (MD Anderson) This project was funded as part of the NCI NEXT Program and Chemical Biology Consortium (CBC) The histone demethylases, KDM5A and KDM5B catalyze the demethylation of lysine 4 on histone H3 (H3K4me3/2). They are overexpressed in a variety of cancers and have been implicated in cancer cell growth, metastasis, drug resistance, and tumor growth. KDM5A is amplified and overexpressed in breast and gastric cancer; and is translocated in leukemia. While KDM5B is highly expressed in human mammary tumors and breast cancer cell lines, but not in normal adult breast tissue. Moreover, knockdown of KDM5B leads to upregulation of tumor suppressor genes, including BRCA1. The goal of this project is to employ qHTS to identify selective small molecule inhibitors of KDM5A/B demethylase activity to better understand the role of KDM5 in cancer and to develop novel therapies. We employed an FDH-coupled assay previously reported by Sakurai et al. to monitor in vitro KDM5 demethylase activity. Compounds showing dose response inhibition are re-acquired, validated, and tested for non-specific interference with the formaldehyde dehydrogenase (FDH) counterscreen. True inhibitors are validated using an AlphaLisa secondary screen, which employs an H3K4(me2-1)-specific antibody to monitor demethylation of a biotin-tagged H3K4(me3) peptide substrate. Inhibitors are profiled against KDM4A and KDM6A AlphaLisa counterscreens to determine level of demethylase specificity; and against the TruHits counterscreen to eliminate non-specific inhibitory activity on the AlphaLISA detection method. Selective inhibitors identified from the primary and secondary screening are tested in cells using immunofluorescence to monitor global H3K4 tri-methylation as a measure of KDM5A/B inhibition. Early Translation Branch (ETB) National Center for Advancing Translational Sciences (NCATS), Rockville, MD National Institute of Health (NIH), Bethesda, Maryland [1] Sakurai, M et al. A miniaturized screen for inhibitors of Jumonji histone demethylases. Mol Biosyst. 2010 Feb;6(2):357-64. doi: 10.1039/b912993f. Epub 2009 Oct 8.
Materials: 1536-well Black, solid bottom, medium binding assay plate is purchased from Greiner Bio-one. The enzymes (KDM5B) and substrate (H3K4me3/2) are provided by the principal investigators. The buffer for this assay is composed of 50mM HEPES at pH 7.5 with 0.01% Tween-20. FDH coupled Demethylase qHTS protocol: Three microliter enzyme mix (buffer + 200nM KDM5BDeltaAP final concentration) is dispensed into the assay plate using the BioRAPTR Flying Reagent Dispenser (FRD; […]). Compound (at various final concentration) and control solution is pin transferred to the assay plate using the Kalypsys 1536-pin tool apparatus. The assay plate is incubated for 10 min at room temperature followed by addition of 1uL substrate mix (buffer + 100uM ascorbic acid, 50uM ferrous ammonium sulfate, 12.5uM H3K4Me3, 25uM a-ketoglutarate, 0.25 mM NAD+, 0.25 U/mL formaldehyde dehydrogenase using the FRD yielding a total reaction volume of 4 uL. Initial fluorescence (Read1) is detected using the PerkinElmer ViewLux plate reader equipped with 340 nm excitation and 450 nm emission filters. The final fluorescence (Read2) signal is obtained after 30 min of room temperature incubation. Delta RFU is calculated (Read2 - Read1) and is used to generated dose response curves.
Further: nearly all actives have a fitted effect of over 70% in size.
Potency means the concentration at half of the fitted maximal effect.
Wherever activity change, negative = inhibition is given: 0% is about no effect.

Sequence of Lysine-specific demethylase 5B (Homo sapiens) (Q9UGL1 whole entry, looked up): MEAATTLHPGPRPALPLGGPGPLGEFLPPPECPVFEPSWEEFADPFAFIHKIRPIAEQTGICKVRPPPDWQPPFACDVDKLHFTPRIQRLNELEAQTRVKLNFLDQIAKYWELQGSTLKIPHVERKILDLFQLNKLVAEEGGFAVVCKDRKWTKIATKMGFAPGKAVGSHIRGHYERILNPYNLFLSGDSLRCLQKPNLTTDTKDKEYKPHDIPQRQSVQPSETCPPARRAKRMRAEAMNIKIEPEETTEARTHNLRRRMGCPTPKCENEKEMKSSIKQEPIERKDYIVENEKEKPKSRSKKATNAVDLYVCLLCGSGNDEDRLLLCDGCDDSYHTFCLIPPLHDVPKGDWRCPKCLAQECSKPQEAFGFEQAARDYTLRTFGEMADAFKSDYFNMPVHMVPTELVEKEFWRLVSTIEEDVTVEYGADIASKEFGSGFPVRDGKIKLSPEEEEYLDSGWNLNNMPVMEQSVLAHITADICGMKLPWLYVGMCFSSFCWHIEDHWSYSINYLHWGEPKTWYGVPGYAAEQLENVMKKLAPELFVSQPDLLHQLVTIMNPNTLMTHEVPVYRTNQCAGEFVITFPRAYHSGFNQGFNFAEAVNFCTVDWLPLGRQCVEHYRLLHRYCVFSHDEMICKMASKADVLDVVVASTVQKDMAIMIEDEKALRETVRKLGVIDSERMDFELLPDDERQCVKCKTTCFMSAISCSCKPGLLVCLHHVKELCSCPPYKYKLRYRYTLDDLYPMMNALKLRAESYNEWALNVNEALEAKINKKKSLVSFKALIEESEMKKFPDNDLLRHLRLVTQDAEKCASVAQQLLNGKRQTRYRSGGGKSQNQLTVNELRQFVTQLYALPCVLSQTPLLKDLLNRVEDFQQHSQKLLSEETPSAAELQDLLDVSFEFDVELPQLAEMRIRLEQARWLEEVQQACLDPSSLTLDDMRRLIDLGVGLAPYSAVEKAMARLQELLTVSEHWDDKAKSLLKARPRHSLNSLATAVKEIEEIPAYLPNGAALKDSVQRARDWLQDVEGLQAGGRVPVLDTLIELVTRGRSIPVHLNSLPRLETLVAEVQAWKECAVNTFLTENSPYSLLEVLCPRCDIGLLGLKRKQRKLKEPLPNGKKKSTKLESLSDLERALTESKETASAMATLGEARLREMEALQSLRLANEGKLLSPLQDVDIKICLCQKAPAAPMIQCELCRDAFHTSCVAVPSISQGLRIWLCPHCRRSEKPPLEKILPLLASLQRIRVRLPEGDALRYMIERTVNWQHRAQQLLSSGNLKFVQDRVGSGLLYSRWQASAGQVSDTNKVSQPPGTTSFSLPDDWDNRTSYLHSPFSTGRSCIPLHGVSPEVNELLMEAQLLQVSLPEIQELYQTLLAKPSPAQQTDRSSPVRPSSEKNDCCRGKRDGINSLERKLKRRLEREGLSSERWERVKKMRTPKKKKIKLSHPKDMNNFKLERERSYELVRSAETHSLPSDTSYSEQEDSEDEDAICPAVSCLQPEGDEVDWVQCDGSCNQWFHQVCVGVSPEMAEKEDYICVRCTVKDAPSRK

Point of comparison: `Cn1c(=O)c2c(nc(SCC(=O)Nc3ccccc3F)n2Cc2ccccc2)n(C)c1=O`, “activity change, negative = inhibition” value -9.27%. Against it:
- Cc1ccccc1NC(=O)Cn1c(=O)n(Cc2ccco2)c(=O)c2ccc(C(=O)NC3CCCC3)cc21 — lower, -27.5%
- Cc1oc2ccn(Cc3cccc(F)c3)c(=O)c2c1C(=O)NCc1cccnc1 — higher, 1.67%
- COCCCNC(=O)c1ccc2c(c1)n(Cc1cccc(OC)c1)c(=O)c1ccnn12 — lower, -15%
- O=C(Nc1ccc(F)cc1F)c1ccc2c(c1)n(Cc1cccc(F)c1)c(=O)c1ccnn12 — higher, -0.702%
- CCCCc1ccc(C(=O)NCc2cccnc2)cc1 — higher, 12.1%
- Cc1[nH]c2ccccc2c1C=O — higher, 3.68%
- CCOC(=O)CN(CCOC)C(=O)CCCc1ccccc1 — higher, 15%
- CC(C)(C)c1ccc(N2C(=O)[C@@H]3C[C@@H](NC(=O)[C@@H](O)c4ccccc4)CCN3C2=O)cc1 — higher, 1.01%
- O=C(CN1N=C(c2ccccc2F)c2cc(Cl)ccc2S1(=O)=O)Nc1cc(F)ccc1F — higher, 1.12%
- N#Cc1c(N)n[nH]c1CCCNc1ncnc2c1oc1ccccc12 — higher, -1.15%
- O=C1CCN(C(=O)c2nccc3ccccc23)CCOCCN1 — higher, -7.83%
- O=C(c1cc(-c2ccc(Cl)s2)nc2ccccc12)N1CCOCC1 — lower, -666%
- NC(=O)c1ccc(NC(=O)CCc2ncc(-c3ccc(F)cc3)o2)cc1 — higher, -4.37%
- O=C(CSc1nnc(-c2ccccc2)c2ccccc12)c1ccc2c(c1)OCCCO2 — higher, 0.618%
- O=C(CS(=O)(=O)Cc1coc(-c2ccc(F)cc2)n1)NC1CCCCCC1 — higher, 3.85%
- O=C(COc1ccc(Cl)cc1)Nc1ccc2oc(-c3ccc(F)cc3)nc2c1 — lower, -13.3%
- CC(C)C(Nc1ccc([N+](=O)[O-])cn1)c1ccc(Cl)cc1 (centres undefined) — higher, -3.31%
- Cc1ccccc1CN1CCC(N2CCCC(C(=O)NC3CC3)C2)CC1 (centres undefined) — higher, 14.5%
- CCN(CC)Cc1ccc(CNC(=O)C2CCN(c3nc4ccccc4o3)CC2)cc1 — lower, -10.5%
- Cc1ccnc(N2CCCC(C(=O)NC3CC3)C2)n1 (centres undefined) — lower, -15%
- O=C(NC1C[C@H]2CC[C@@H](C1)N2S(=O)(=O)c1ccc2c(c1)OCCO2)c1ccc(F)cc1 (some centres undefined) — higher, 3.96%
- Cc1cc(C)cc(C(=O)NC2CCN(c3cnn(C)c(=O)c3)CC2)c1 — higher, -4.03%
- O=C(NC1CCCCC1)c1ccc(Cn2c(SCc3ccccc3)nc3cccnc32)cc1 — lower, -21.5%
- O=C(NCc1ccccc1)C1CCN(c2nc3ccccc3o2)CC1 — higher, 11.2%
- O=C(NC1CCN(c2cc(C(F)(F)F)ncn2)CC1)c1ccc(F)cc1 — higher, 9.96%
- CC/C(=N/N=C(/CC)c1ccccc1)c1ccccc1 — higher, 23.2%
- CC(C)c1nnc(NC(=O)c2cc(Cl)c3c(c2)OCCO3)s1 — higher, -1.89%
- O=C(NCc1ccc(CN2CCCCC2)cc1)c1cc2ccccc2oc1=O — higher, 97.4%
- CC(C)NC(=O)Nc1ccc(CNC(=O)C2(C#N)CCCC2)cc1 — lower, -18.1%
- Cn1c(=O)[nH]c(=O)c2c1nc(N1CCC(Cc3ccccc3)CC1)n2CCCc1ccccc1 — higher, 10.3%
- O=C(NCC(=O)N1CCCC(C(F)(F)F)C1)c1ccccc1F (centres undefined) — higher, 9.21%
- CC1CCC(NC(=O)CCCc2ccccc2)CC1 (centres undefined) — higher, -6.51%
- O=C(c1n[nH]c(=O)c2ccccc12)N1CCCCCC1c1nnc(-c2ccccc2)o1 (centres undefined) — higher, -0.997%
- Cc1sc(NCCC(C)C)nc1-c1ccc(NS(C)(=O)=O)cc1 — higher, -7.19%
- CC(C)c1ncc(Cl)c(C(=O)O)n1 — higher, 16.6%
- COc1ccc(Nc2cc(Cl)ccc2C(=O)O)cn1 — lower, -24.1%
- CN(C(=O)CCc1c[nH]c2ccccc12)C1CCCC1 — higher, 10.4%
- CCOc1ccccc1NC(=O)c1cnc2ccccc2n1 — higher, 4.75%
- CCC(C(=O)Nc1ccc(F)cc1F)n1nc(-c2ccc(C)cc2)ccc1=O (centres undefined) — higher, 3.04%

With `O=C(NCc1cccnc1)c1ccc2c(c1)n(Cc1ccc(F)cc1)c(=O)c1ccnn12` the Potency was 25.1 µM (active).
For `CCn1c(=O)c2ccnn2c2ccc(C(=O)NC3CCCCC3)cc21`, the Potency was 25.1 µM (active).
`CC(C)(C)c1nc(C(=O)N2CCOCC2)n2ccccc12` was tested, and the Potency was 100 µM (active).
`c1cc(-c2ccsc2)n2nc(C3CCCO3)nc2n1` (centres undefined) was tested, and the Potency was 25.1 µM (active).
With `O=C(NC1CCN(c2nc3ncccc3o2)CC1)c1ccc(Cl)nc1` the Potency was 25.1 µM (active).
`CN(C)C(=O)NC1CCN(c2nc3ncccc3o2)CC1` was tested, and the Potency was 31.6 µM (active).
For `O=C(NC1CC1)C1CCCN(c2nc3ncccc3o2)C1` (centres undefined), the Potency was 35.5 µM (active).
`O=C(NC1CCN(c2nc3ncccc3o2)CC1)c1ccc(F)cc1` was tested, and the Potency was 35.5 µM (active).
In the case of `COc1ccc(Nc2cc3c(nc2-c2ccccc2)nc(C(=O)NCCN(C)C)n3C)cn1`, the Potency is reported as 31.6 µM (active).
`O=c1[nH]c(C2CCCN(Cc3ccc(-c4ccsc4)cc3)C2)nc2ccc(F)cc12` (centres undefined) was tested, and the Potency was 79.4 µM (active).
For `Cc1ccc2nc(C3CCCN(Cc4ccc(C#N)cc4)C3)[nH]c(=O)c2c1` (centres undefined), the Potency was “inactive”.
In the case of `O=c1[nH]c(C2CCN(Cc3ccccc3)CC2)nc2ccc(F)cc12`, the Potency is reported as “inactive”.

In the case of `CN(C)CCNC(=O)c1nc2nc(-c3ccccc3)c(-c3cccc(F)c3)cc2n1C`, the “activity change, negative = inhibition” value is reported as -5860% [at 86.2 µM].

`O=C1NCc2ccccc2CC12CCCN(Cc1ccc(F)c(Cl)c1)C2` (centres undefined) was tested, and the “activity change, negative = inhibition” value was 19% [at 115 µM].
